What all share (test): yeast three-hybrid, YBZ-1, SC-Leu-His + 0.5 mM 3-AT, 4 days
What all share (conditions): tags: N-Gal4 AD-HA kept; label: inside an RPR1-promoter hybrid RNA with tandem MS2 sites; ssRNA

One test has as its target PUM1 PUF domain R5-HKE (Homo sapiens, UniProt Q14671 828-1176, C1007H;R1008K;Q1011E). In a few lines: (§1)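 The interaction score is the log change in how often each variant appears, from input to selection. Frequencies came from PCR-amplified, Illumina-sequenced repeat regions of Pumilio-1 PUF domain libraries grown in strain YBZ-1 (LexA–MS2 coat fusion, HIS3 reporter) alongside matching RNA elements. Input plates were SC-Leu and selection plates were SC-Leu-His + 0.5 mM 3-AT, each for four days, and the log2 calculation used a pseudocount of 1 where a variant was absent.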

The next test addresses PUM1 PUF domain R5-RRS (Homo sapiens, UniProt Q14671 828-1176, C1007R;Q1011S). In a few lines:
as §1

The next test deals with PUM1 PUF domain R5-RKC (Homo sapiens, UniProt Q14671 828-1176, C1007R;R1008K;Q1011C). In a few lines: as §1
Another test has as its target PUM1 PUF domain R5-RYS (Homo sapiens, UniProt Q14671 828-1176, C1007R;R1008Y;Q1011S). A digest of the protocol: as §1
The target of another test is PUM1 PUF domain R5-RFL (Homo sapiens, UniProt Q14671 828-1176, C1007R;R1008F;Q1011L). A digest of the protocol:
as §1

The next test concerns the target PUM1 PUF domain R5-SSR (Homo sapiens, UniProt Q14671 828-1176, C1007S;R1008S;Q1011R). A digest of the protocol:
as §1

In a further test the target is PUM1 PUF domain R2-EWV (Homo sapiens, UniProt Q14671 828-1176, N899E;Y900W;Q903V). In a few lines: as §1
The target of a further test is PUM1 PUF domain R4-VPQ (Homo sapiens, UniProt Q14671 828-1176, N971V;H972P). In a few lines:
as §1

For another test, the target named is PUM1 PUF domain R4-SPA (Homo sapiens, UniProt Q14671 828-1176, N971S;H972P;Q975A). In a few lines:
as §1

A further test addresses PUM1 PUF domain R5-TRG (Homo sapiens, UniProt Q14671 828-1176, C1007T;Q1011G). A digest of the protocol: as §1
The next test deals with PUM1 PUF domain R5-GLW (Homo sapiens, UniProt Q14671 828-1176, C1007G;R1008L;Q1011W). A digest of the protocol: as §1
In another test the target is PUM1 PUF domain R8-RFP (Homo sapiens, UniProt Q14671 828-1176, N1122R;Y1123F;Q1126P). A digest of the protocol:
as §1

The target in a further test is PUM1 PUF domain R1-VTW (Homo sapiens, UniProt Q14671 828-1176, S863V;R864T;Q867W). A digest of the protocol:
as §1

Chain of PUM1 PUF domain R4-SPA (Q14671 828-1176 N971S/H972P/Q975A): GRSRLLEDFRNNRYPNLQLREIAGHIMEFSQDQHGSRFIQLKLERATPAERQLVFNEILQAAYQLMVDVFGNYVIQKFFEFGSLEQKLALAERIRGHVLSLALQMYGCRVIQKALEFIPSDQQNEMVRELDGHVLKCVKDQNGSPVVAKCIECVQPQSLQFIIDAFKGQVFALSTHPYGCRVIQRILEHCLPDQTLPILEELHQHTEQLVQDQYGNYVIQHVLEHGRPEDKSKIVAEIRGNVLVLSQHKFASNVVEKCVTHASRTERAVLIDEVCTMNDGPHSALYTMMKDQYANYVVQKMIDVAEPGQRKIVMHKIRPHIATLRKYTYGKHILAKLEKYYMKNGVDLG
Chain of PUM1 PUF domain R5-RFL (Q14671 828-1176 C1007R/R1008F/Q1011L): as the sequence (Q14671 828-1176 N971S/H972P/Q975A) above, with S144N, P145H, A148Q, C180R, R181F, Q184L counted along it
Chain of PUM1 PUF domain R5-RRS (Q14671 828-1176 C1007R/Q1011S): as the sequence (Q14671 828-1176 N971S/H972P/Q975A) above, with S144N, P145H, A148Q, C180R, Q184S counted along it
Chain of PUM1 PUF domain R5-RYS (Q14671 828-1176 C1007R/R1008Y/Q1011S): as the sequence (Q14671 828-1176 N971S/H972P/Q975A) above, with S144N, P145H, A148Q, C180R, R181Y, Q184S counted along it

In the case of “GGCUAGAACUAGUGGAUCCCCCGGCGCCCGGCGGCUCGAGCCCGGGUAAGUGUCAAUAGUCUGCAUGCCGCCGGGCGCCAUGCCUGCAGGUCGACUCUAGAAAACAUG”, the binding signal with PUM1 PUF domain R5-HKE was 3.67 log2 enrichment (interaction score); with PUM1 PUF domain R5-RRS, 4.44 log2 enrichment (interaction score); with PUM1 PUF domain R5-RKC, 3.84 log2 enrichment (interaction score); with PUM1 PUF domain R5-RYS it was 5.4 log2 enrichment (interaction score); in the test with PUM1 PUF domain R5-RFL, 4.06 log2 enrichment (interaction score); with PUM1 PUF domain R5-SSR it was 6.53 log2 enrichment (interaction score).

Turning to “GGCUAGAACUAGUGGAUCCCCCGGCGCCCGGCGGCUCGAGCCCGGGUAAGUGUAAAAAGUCUGCAUGCCGCCGGGCGCCAUGCCUGCAGGUCGACUCUAGAAAACAUG”, the binding signal with PUM1 PUF domain R2-EWV was 5.9 log2 enrichment (interaction score).

For the sequence “GGCUAGAACUAGUGGAUCCCCCGGCGCCCGGCGGCUCGAGCCCGGGUAAGUGUAUAUAGUCUGCAUGCCGCCGGGCGCCAUGCCUGCAGGUCGACUCUAGAAAACAUG”, the results for the binding signal with PUM1 PUF domain R4-VPQ and with PUM1 PUF domain R4-SPA were 2.78 log2 enrichment (interaction score) and 3.25 log2 enrichment (interaction score), respectively.

For “GGCUAGAACUAGUGGAUCCCCCGGCGCCCGGCGGCUCGAGCCCGGGUAAGUGUUAAUAGUCUGCAUGCCGCCGGGCGCCAUGCCUGCAGGUCGACUCUAGAAAACAUG”, the binding signal with PUM1 PUF domain R5-TRG was 2.97 log2 enrichment (interaction score); with PUM1 PUF domain R5-GLW, 1.6 log2 enrichment (interaction score); with PUM1 PUF domain R5-RRS, 4.6 log2 enrichment (interaction score); with PUM1 PUF domain R5-RYS, 3.23 log2 enrichment (interaction score); with PUM1 PUF domain R5-RFL it was 4.97 log2 enrichment (interaction score).

Consider “GGCUAGAACUAGUGGAUCCCCCGGCGCCCGGCGGCUCGAGCCCGGGUAAGCGUAAAUAGUCUGCAUGCCGCCGGGCGCCAUGCCUGCAGGUCGACUCUAGAAAACAUG”, for which the binding signal with PUM1 PUF domain R8-RFP was 5.8 log2 enrichment (interaction score).

Regarding “GGCUAGAACUAGUGGAUCCCCCGGCGCCCGGCGGCUCGAGCCCGGGUAAGUGUAAAUUGUCUGCAUGCCGCCGGGCGCCAUGCCUGCAGGUCGACUCUAGAAAACAUG”, the binding signal in the test with PUM1 PUF domain R1-VTW is 3.57 log2 enrichment (interaction score).

As for “GGCUAGAACUAGUGGAUCCCCCGGCGCCCGGCGGCUCGAGCCCGGGUAAGUGUACAUAGUCUGCAUGCCGCCGGGCGCCAUGCCUGCAGGUCGACUCUAGAAAACAUG”, the binding signal in the test with PUM1 PUF domain R4-SPA is 1.59 log2 enrichment (interaction score).

These data come from PMC8384837, “Expanding the binding specificity for RNA recognition by a PUF domain”.
